Test results taken from PubChem BioAssay AID1558 (National Center for Advancing Translational Sciences (NCATS), 2009).
Records with an inconclusive call do not appear. The source made the active and inactive calls. Calls come from the whole dose curve; as a rule, active = well fitted inhibition curve with a large enough effect; inconclusive = small, poorly fitted or top-dose-only effect; inactive = flat fitted curve, though single readings scatter.

Molecular target: Microtubule-associated protein tau (Homo sapiens) (UniProt P10636)
Assay: Confirmation Concentration-Response Assay for Inhibitors of Tau Fibril Formation, Thioflavin T Binding
Details: recombinant tau K18 P301L (four-repeat tau fragment) heparin fibrillization, ThT fluorescence; series mostly up to 100 µM; activity change, negative = inhibition: at the top concentration
Text: NIH Molecular Libraries Probe Production Network [MLPCN] NIH Chemical Genomics Center [NCGC] MLPCN Grant: X01 MH083262-01 Assay Provider: Carlo Ballatore, University of Pennsylvania NCGC Assay Overview: The microtubule-associated protein tau is an abundant protein in the axons of neurons that stabilizes microtubules. With its ability to modulate microtubule dynamics, tau contributes directly or indirectly, to key structural and regulatory cellular functions. Particularly important is the influence tau exerts on axonal transport, which allows signaling molecules, trophic factors and other essential cellular constituents to travel along the axons. Under pathological conditions, tau becomes sequestered into insoluble aggregates called neurofibrillary tangles. This phenomenon is believed to have pathological consequences by promoting axonal transport deficits that ultimately lead to synaptic dysfunction and neuronal loss. To identify inhibitors of tau aggregation, a heparin-induced tau fibril formation assay was used that employed a recombinantly expressed fragment of tau, K18 (Q242-E372), bearing a P301L mutation (Gustke et al. 1994; Hong et al. 1998). This assay monitors tau fibrillization by Thioflavin T (ThT) fluorescence. Gustke, N., B. Trinczek, et al. (1994). "Domains of tau protein and interactions with microtubules." Biochemistry 33(32): 9511-22. Hong, M., V. Zhukareva, et al. (1998). "Mutation-specific functional impairments in distinct tau isoforms of hereditary FTDP-17." Science 282(5395): 1914-7. Li, W. and V. M. Lee (2006). "Characterization of two VQIXXK motifs for tau fibrillization in vitro." Biochemistry 45(51): 15692-701. von Bergen, M., S. Barghorn, et al. (2001). "Mutations of tau protein in frontotemporal dementia promote aggregation of paired helical filaments by enhancing local beta-structure." J Biol Chem 276(51): 48165-74.
For screening, 2 uL/well human K18 P301L (15 uM unlabeled and 0.24 uM Alexa 594-labeled tau, final concentrations) in reagent buffer (100 mM sodium acetate pH 7) was dispensed into black solid 1536-well plates (Grenier) using a solenoid-based dispenser. Following transfer of 23 nL compound or DMSO vehicle by a pin tool, 2 uL/well heparin (20 uM final concentration) in reagent buffer was added and the plate centrifuged 15 s at 1000 RPM. Plates were incubated 6 hr at 37 C and then 1 uL/well ThT (30 uM final concentration) was added. After a 1 hr ambient incubation, the plates were read by an Envision (Perkin Elmer) to monitor ThT fluorescence (450/8 nm excitation and 510/23 nm emission). Keywords: NIH Roadmap, MLPCN, MLI, MLSMR, NCGC, qHTS, tau, tauopathies, Alzheimer's disease, fibril, neurodegeneration, aggregation

Chain of Microtubule-associated protein tau (Homo sapiens) (P10636 561-689 P618L limits assumed): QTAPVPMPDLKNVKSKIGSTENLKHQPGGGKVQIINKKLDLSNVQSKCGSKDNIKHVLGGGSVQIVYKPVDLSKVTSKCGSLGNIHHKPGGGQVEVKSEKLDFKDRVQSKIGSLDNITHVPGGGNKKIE

SMILES	Potency	activity change, negative = inhibition
O=C(Nc1sc2c(c1C(=O)Nc1cccc(Cl)c1)CCCC2)c1cccs1	3.55 µM (active)	
CCOC(=O)c1c(N)sc2c1CN(C)CC2		-12.4% [at 57.1 µM] (inactive)
NC(=O)c1nn(-c2ccccc2)c(=O)c2c(N)scc12	4.47 µM (active)	
O=S(=O)(c1ccc2nc(-c3ccco3)c(-c3ccco3)nc2c1)N1CCOCC1	4.47 µM (active)	
CC(C)Cn1c(O)c(/C=C2\C=NN=C2c2ccccc2)sc1=S		-19.8% (inactive)
Cc1ccc(NCc2cc3cc4c(cc3n(CC(=O)Nc3ccc(C)cc3)c2=O)OCCO4)cc1		-0.6% (inactive)
O=C(Nc1nc2ccc(S(=O)(=O)N3CCCC3)cc2s1)c1ccc(F)cc1		12.3% (inactive)
O=C(O)CSc1cc(NS(=O)(=O)c2cccc([N+](=O)[O-])c2)c2ccccc2c1O	2 µM (active)	
CCN(CC)C(=O)c1nn(-c2ccc(OC)cc2)c(=O)c2c(N)scc12	10 µM (active)	
COc1cccc(/C=C2/SC(=S)N(CC(=O)Nc3nccs3)C2=O)c1		-10.2% [at 57.1 µM] (inactive)
CCOC(=O)c1c(N)sc2c1CCOC2		-10.4% [at 57.1 µM] (inactive)
CCOC(=O)c1nn(-c2ccc(F)cc2)c(=O)c2c(N)scc12	5.01 µM (active)	
CCc1ccc(S(=O)(=O)Nc2cc(SCC(=O)O)c(O)c3ccccc23)cc1	5.62 µM (active)	
O=C(O)CC1S/C(=N/N=C/c2ccc(-c3ccc(Cl)cc3[N+](=O)[O-])o2)NC1=O (stereo not given)	1.58 µM (active)	
COC(=O)CSc1nc2ccc(NC(=O)CSc3nnnn3Cc3ccccc3)cc2s1		-10.2% (inactive)
COc1ccc2c(c1)c(CC(=O)N1CCOCC1)c(C)n2C(=O)c1ccc(Cl)cc1		-12.2% (inactive)
CC(=O)Nc1nc(C)c(-c2csc(Nc3ccc(O)cc3)n2)s1	15.8 µM (active)	
O=C(Nc1ccc(-c2nc3ccccc3o2)cc1)c1ccc(N2CCOCC2)c([N+](=O)[O-])c1	1.12 µM (active)	
Cc1ccc(NC(=O)c2c(NC(=O)Cc3ccccc3)sc3c2CCCC3)cc1		-10.5% [at 57.1 µM] (inactive)
COc1ccc(OC)c(NC(=O)c2c(NCc3cccs3)sc3c2CCCC3)c1		-23.9% [at 57.1 µM] (inactive)

SMILES	Potency	activity change, negative = inhibition
Cc1ccc(N2C(=O)SC(Cc3ccccc3)C2=O)cc1 (stereo not given)		-28.8% (inactive)
COc1ccc2[nH]c(=O)c(CNc3ccccc3OC)cc2c1	25.1 µM (active)	
O=C(Nc1nnc(S(=O)(=O)Nc2ccccc2)s1)C1CCCCC1		-17.4% (inactive)
CC1CCc2c(sc(NC(=O)Cc3ccccc3)c2C(=O)Nc2ccc(Cl)cc2)C1 (stereo not given)		-7.58% [at 57.1 µM] (inactive)
CC(C)c1ccc(NS(=O)(=O)c2ccc3[nH]cc(C(=O)NCCc4ccccc4)c(=O)c3c2)cc1		7.6% (inactive)
COC(=O)c1c(NC(=O)CCCOc2cccc(C)c2)sc2c1C(C(=O)OC)CC2 (stereo not given)	1.78 µM (active)	
CCOC(=O)c1ccc(S(=O)(=O)Nc2nc3cc(S(=O)(=O)NC4=NCCCCC4)ccc3s2)cc1	10 µM (active)	
COc1ccc2c(c1)c(CC(=O)Nc1ccc(C(C)=O)cc1)c(C)n2C(=O)c1ccc(Cl)cc1		-18.6% (inactive)
Cc1ccc(C(=O)Nc2nc(=O)n(C(=O)CC(C)C)s2)cc1		-13.7% (inactive)
O=C(Nc1ccccc1)Nc1ccccc1		10.8% (inactive)
Nc1scc2c(C(=O)O)nn(-c3ccccc3)c(=O)c12	6.31 µM (active)	
COc1ccc(Cl)cc1NC(=O)c1c(NCc2sccc2C)sc2c1CCCC2	1 µM (active)	
O=C(NCc1cccnc1)C1CCN(S(=O)(=O)c2cccs2)CC1		-16.8% (inactive)
COc1ccc(NC(=O)Cn2cc(S(=O)(=O)N3CCN(c4ccccc4F)CC3)c3ccccc3c2=O)cc1Cl		5.9% (inactive)
CN(c1ccccc1)S(=O)(=O)c1nnc(NC(=O)COc2ccccc2)s1		-16.4% (inactive)
Oc1ccccc1CNc1cccc2cccnc12	39.8 µM (active)	
O=C(Cc1ccccc1)Nc1sc2c(c1C(=O)Nc1cccc(Cl)c1)CCCC2		-11.2% [at 57.1 µM] (inactive)
COc1ccc(NC(=O)C2CCN(S(=O)(=O)c3c(C)noc3/C=C/c3cccs3)CC2)cc1Cl		-9.5% (inactive)
Nc1scc2c(C(=O)NCc3ccccc3)nn(-c3ccccc3)c(=O)c12	7.08 µM (active)	
CCOC(=O)c1nn(-c2ccc(OC)cc2)c(=O)c2c(NC(=O)Cc3ccccc3)scc12		-28.9% [at 57.1 µM] (inactive)
